Assay [1] in a line: NCI Yeast Anticancer Drug Screen. Data for the rad50 strain (AID 155).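 Further: 0% = growth of vehicle-only cultures of the same strain.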 The note with it: S. cerevisiae rad50 strain growth inhibition, stronger effect = higher value. The essentials:
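Relative growth inhibition (compound vs vehicle) was measured in yeast with a defined repair-gene alteration.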

The nature of assay [2]: NCI Yeast Anticancer Drug Screen. Data for the mec2-1 strain (AID 157). The note with it: S. cerevisiae mec2-1 strain, stronger effect = higher value. The essentials: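 Vehicle-treated cultures served as reference for growth inhibition of compound-exposed mec2-1 yeast.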
The nature of assay [3]: NCI Yeast Anticancer Drug Screen. Data for the sgs1 mgt1 strain (AID 161).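 Further: 0% = growth of cultures given vehicle only.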 The note with it: S. cerevisiae sgs1 mgt1 strain, stronger effect = higher value. Put shortly: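 Genetically altered yeast, compound exposure, growth inhibition relative to vehicle.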
The nature of assay [4]: NCI Yeast Anticancer Drug Screen. Data for the cln2 rad14 strain (AID 165).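 Further: 0% = growth equal to vehicle treated cultures.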 The note with it: S. cerevisiae cln2 rad14 strain, stronger effect = higher value. Put shortly: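 Each compound was tested on cln2 rad14 yeast. Inhibition of growth was calculated against vehicle-exposed controls.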
Assay [5] is described as follows: NCI Yeast Anticancer Drug Screen. Data for the bub3 strain (AID 167). The note with it: S. cerevisiae bub3 mutant strain, stronger effect = higher value. The essentials:
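Screening used yeast with an engineered genetic alteration affecting cell cycle control. Compound-exposed cultures were compared with vehicle cultures, and reduced growth was taken as inhibition.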

Assay [6] can be described thus: NCI Yeast Anticancer Drug Screen. Data for the mlh1 rad18 strain (AID 175). The note with it: S. cerevisiae mlh1 rad18 strain growth inhibition, stronger effect = higher value. Put shortly:
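Vehicle-treated cultures served as the reference for growth inhibition in a yeast strain carrying DNA damage repair alterations exposed to each compound.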

Where [7] appears, read: at 5.0 µM (retest, dose inferred, filed as 0.5).
Setting [8] is: at 50.0 µM (retest, dose inferred, filed as 5.0).

SMILES strings stand for the structures. About 79,000 compounds went through this panel and 15% of them were active in at least one assay; those are over-represented in the sample as a whole. Values without a mark were called inactive. Calls of active or inactive are those of the source. No stated cut-off is given here; in the data, active means growth inhibition above about 70%; inactive means the rest.

For the compound `CC(=O)NC1=C(Sc2ccc([N+](=O)[O-])cc2)C(=O)c2ccccc2C1=O`, the growth inhibition was 96% (active) in assay [1] (setting [7]); 98% (active) in assay [1] (setting [8]); 61.4% in assay [1] (at 50.0 µM); 98% (active) in assay [2] (setting [7]); 96% (active) in assay [2] (setting [8]); 11.1% in assay [2] (at 50.0 µM). Further, the growth inhibition is 98% (active) in assay [3] (setting [7]); 99% (active) in assay [3] (setting [8]); 21.9% in assay [3] (at 50.0 µM); 46% in assay [4] (setting [7]); 13% in assay [4] (setting [8]); -18.1% in assay [4] (at 50.0 µM). Moreover, the growth inhibition in assay [5] (setting [7]) was 75% (active); in assay [5] (setting [8]) it was 5%; in assay [5] (at 50.0 µM), 62%; in assay [6] (setting [7]), 98% (active); in assay [6] (setting [8]), 99% (active); in assay [6] (at 50.0 µM), 51.5%.
Take `Cc1ccc(S(=O)(=O)OC(C=O)C(O)C(O)COC(c2ccccc2)(c2ccccc2)c2ccccc2)cc1` (stereo unspecified): the growth inhibition in assay [1] (setting [7]) is 98% (active); in assay [1] (setting [8]) it was 98% (active); in assay [1] (at 50.0 µM), 87.8% (active); in assay [2] (setting [7]), 98% (active); in assay [2] (setting [8]), 98% (active); in assay [2] (at 50.0 µM), 84.5% (active). Also, the growth inhibition in assay [3] (setting [7]) is 95% (active); in assay [3] (setting [8]), 95% (active); in assay [3] (at 50.0 µM) it was 86.4% (active); in assay [4] (setting [7]) it was 99% (active); in assay [4] (setting [8]), 99% (active); in assay [4] (at 50.0 µM), 84.8% (active). Moreover, the growth inhibition in assay [5] (setting [7]) is 98% (active); in assay [5] (setting [8]) it was 98% (active); in assay [5] (at 50.0 µM), 88.5% (active); in assay [6] (setting [7]) it was 99% (active); in assay [6] (setting [8]), 99% (active); in assay [6] (at 50.0 µM), 85.2% (active).
As for `Brc1ccc(-c2c3ccccc3cc3c2ccc2ccccc23)cc1`, the growth inhibition in assay [1] (setting [7]) was 1%; in assay [1] (setting [8]), -14%; in assay [1] (at 50.0 µM), 42.9%; in assay [2] (setting [7]), 1%; in assay [2] (setting [8]), -10%; in assay [2] (at 50.0 µM), 30.2%. Further, the growth inhibition in assay [3] (setting [7]) is 2%; in assay [3] (setting [8]), 1%; in assay [3] (at 50.0 µM) it was 47.8%; in assay [4] (setting [7]), -2%; in assay [4] (setting [8]) it was -24%; in assay [4] (at 50.0 µM), 74.5% (active). Further, the growth inhibition in assay [5] (setting [7]) is -5%; in assay [5] (setting [8]), 26%; in assay [5] (at 50.0 µM), 38.1%; in assay [6] (setting [7]), -4%; in assay [6] (setting [8]), -9%; in assay [6] (at 50.0 µM), 47.1%.
On to `CCCC/C=C(/CCCCOCOCCOC)[Si](C)(C)C`, for which the growth inhibition in assay [1] (setting [7]) is -1%; in assay [1] (setting [8]), -1%; in assay [1] (at 50.0 µM), -13.2%; in assay [2] (setting [7]), -5%; in assay [2] (setting [8]) it was -2%; in assay [2] (at 50.0 µM), -1.8%. Besides, the growth inhibition in assay [3] (setting [7]) was -1%; in assay [3] (setting [8]) it was 6%; in assay [3] (at 50.0 µM), 15.9%; in assay [4] (setting [7]) it was 1%; in assay [4] (setting [8]) it was -15%; in assay [4] (at 50.0 µM), 86.1% (active). The growth inhibition is -3% in assay [5] (setting [7]); -9% in assay [5] (setting [8]); 11.7% in assay [5] (at 50.0 µM); -8% in assay [6] (setting [7]); 4% in assay [6] (setting [8]); 30.8% in assay [6] (at 50.0 µM).
Regarding `CCN1C2=NCCN2S(=O)(=O)c2ccccc21`, the growth inhibition is 5% in assay [1] (setting [7]); 11% in assay [1] (setting [8]); -14.4% in assay [1] (at 50.0 µM); 9% in assay [2] (setting [7]); 9% in assay [2] (setting [8]); -4.45% in assay [2] (at 50.0 µM). In addition, the growth inhibition was 8% in assay [3] (setting [7]); 14% in assay [3] (setting [8]); -27.9% in assay [3] (at 50.0 µM); 14% in assay [4] (setting [7]); 10% in assay [4] (setting [8]); -20.6% in assay [4] (at 50.0 µM). The growth inhibition was 13% in assay [5] (setting [7]); 11% in assay [5] (setting [8]); -22.1% in assay [5] (at 50.0 µM); 20% in assay [6] (setting [7]); 13% in assay [6] (setting [8]); -5.3% in assay [6] (at 50.0 µM).
As to `C#Cc1cccc(N2C(=O)CCC2=O)c1`, the growth inhibition in assay [1] (setting [7]) is 36%; in assay [1] (setting [8]), 44%; in assay [1] (at 50.0 µM), 91.7% (active); in assay [2] (setting [7]), 48%; in assay [2] (setting [8]) it was 43%; in assay [2] (at 50.0 µM), 93.6% (active). Besides, the growth inhibition in assay [3] (setting [7]) was 99% (active); in assay [3] (setting [8]), 99% (active); in assay [3] (at 50.0 µM), 94.1% (active); in assay [4] (setting [7]), 97% (active); in assay [4] (setting [8]), 99% (active); in assay [4] (at 50.0 µM), 91.2% (active). Besides, the growth inhibition in assay [5] (setting [7]) is 100% (active); in assay [5] (setting [8]), 97% (active); in assay [5] (at 50.0 µM) it was 92.3% (active); in assay [6] (setting [7]) it was 42%; in assay [6] (setting [8]) it was 40%; in assay [6] (at 50.0 µM), 91.8% (active).
Take `C[Si](C)c1cccc(Cl)c1`: the growth inhibition in assay [1] (setting [7]) is 2%; in assay [1] (setting [8]), 5%; in assay [1] (at 50.0 µM) it was 0.25%; in assay [2] (setting [7]), 0%; in assay [2] (setting [8]), 4%; in assay [2] (at 50.0 µM) it was 0.45%. Moreover, the growth inhibition in assay [3] (setting [7]) was -1%; in assay [3] (setting [8]) it was -3%; in assay [3] (at 50.0 µM), 6.9%; in assay [4] (setting [7]) it was 8%; in assay [4] (setting [8]) it was 6%; in assay [4] (at 50.0 µM) it was 13.8%. In addition, the growth inhibition in assay [5] (setting [7]) is 1%; in assay [5] (setting [8]) it was 0%; in assay [5] (at 50.0 µM), 7.55%; in assay [6] (setting [7]), -29%; in assay [6] (setting [8]) it was 1%; in assay [6] (at 50.0 µM), -0.75%.

(Values after PubChem BioAssay (NCI).)
